Several values for one entry are separate records, joined by “and”; a condition that tells them apart may be missing. Equal entries are not always repeated. Results filed as inconclusive are left out. Some structures have more than one record in an assay (separate samples or runs), and their calls can disagree. Activity calls are given as the source filed them. How the source made its calls, unless noted: active means hit-call score of the fitted dose curve at least 0.9, where 1 is the maximum; inactive means score below 0.9.
How the values were obtained:
[1] = biological target: human Peroxisome Proliferator-activated Receptor delta (PPARd), PPARD (gene 5467) (UniProt Q03181); assay: ATG_PPARd_TRANS: Attagene TRANS-FACTORIAL HepG2 Assay for human Peroxisome Proliferator-activated Receptor delta (PPARd) (AID 2283002; active means hit-call score of the fitted dose curve at least 0.9, where 1 is the maximum)
In short: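 Read-out is induced reporter mRNA, quantified by RT-PCR with fluorescent labelling and capillary electrophoresis after 24 h dosing. Cells are HepG2 transiently carrying multiple GAL4-UAS reporter units driven by exogenous NR-GAL4 chimeras; DMSO serves as baseline.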

[2] = read-out: Intercellular Adhesion Molecule 1 (ICAM1), ICAM1 (gene 3383); assay: BSK_3C_ICAM1: BioMAP Diversity Plus: 3C Assay for Intercellular Adhesion Molecule 1 (ICAM1) Biomarker Activity (AID 2283003); conditions: primary human endothelial cells (HUVEC); actives raise or lower the signal
In short: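 Primary human umbilical vein endothelial cells in the BioMAP 3C system were exposed to chemicals for 24 h, then ICAM-1 was quantified by ELISA. Activity was fitted bidirectionally against the DMSO negative control baseline.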

[3] = biological target: Peroxisome proliferator-activated receptor gamma (Homo sapiens) (UniProt P37231); assay: ATG_PPARg_TRANS: Attagene TRANS-FACTORIAL HepG2 Assay for human Peroxisome Proliferator-activated Receptor-gamma (PPARg) (AID 2283007; active means hit-call score of the fitted dose curve at least 0.9, where 1 is the maximum)
In short: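 Read-out: reporter mRNA induction, detected by fluorescence after RT-PCR and capillary electrophoresis. Transiently transfected human HepG2 liver cells carrying a chimeric NR-Gal4 construct were dosed for 24 h; activity was fitted upward relative to DMSO.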

[4] = biological target: Nuclear receptor subfamily 1 group I member 2 (Homo sapiens) (UniProt O75469); assay: ATG_PXR_TRANS: Attagene TRANS-FACTORIAL HepG2 Assay for human Pregnane X Receptor (PXR) (AID 2283008; active means hit-call score of the fitted dose curve at least 0.9, where 1 is the maximum)
In short: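 Measures mRNA induction of a GAL4-UAS-driven reporter in human HepG2 cells transiently expressing PXR fused to Gal4, following 24 h treatment. DMSO served as negative control and baseline.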

[5] = biological target: human RAR-related Orphan Receptor beta (RORb), RORB (gene 6096) (UniProt Q92753); assay: ATG_RORb_TRANS: Attagene TRANS-FACTORIAL HepG2 Assay for human RAR-related Orphan Receptor beta (RORb) (AID 2283010; active means hit-call score of the fitted dose curve at least 0.9, where 1 is the maximum)
In short: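 HepG2 cells were transiently transfected with multiplexed GAL4-UAS reporter units expressing chimeric nuclear receptor–GAL4 proteins, then dosed for 24 h. Reporter mRNA was quantified by RT-PCR with fluorescent labelling and capillary electrophoresis; gain of signal was fitted relative to DMSO.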

[6] = biological target: human RAR-related Orphan Receptor gamma (RORg), RORC (gene 6097) (UniProt P51449); assay: ATG_RORg_TRANS: Attagene TRANS-FACTORIAL HepG2 Assay for human RAR-related Orphan Receptor gamma (RORg) (AID 2283011; active means hit-call score of the fitted dose curve at least 0.9, where 1 is the maximum)
In short: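 Activity is scored as increase in GAL4-UAS reporter mRNA over DMSO, detected by fluorescent RT-PCR and capillary electrophoresis in HepG2 cells transiently expressing a RORg-Gal4 chimera, 24 h after dosing.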

[7] = biological target: human Retinoid X Receptor beta (RXRb), RXRB (gene 6257) (UniProt P28702); assay: ATG_RXRb_TRANS: Attagene TRANS-FACTORIAL HepG2 Assay for human Retinoid X Receptor beta (RXRb) (AID 2283013; active means hit-call score of the fitted dose curve at least 0.9, where 1 is the maximum)
In short: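 HepG2 cells transiently transfected with multiplexed reporter units driven by GAL4-UAS and exogenous chimeric NR-Gal4 proteins; treated 24 h. Reporter mRNA measured by RT-PCR, 6-FAM labelling and capillary electrophoresis; gain-of-signal fitted versus DMSO baseline.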

[8] = read-out: E-selectin (Homo sapiens) (UniProt P16581); assay: BSK_3C_Eselectin: BioMAP Diversity Plus: 3C Assay for Eselectin Biomarker Activity (AID 2283015); conditions: primary human endothelial cells (HUVEC); actives raise or lower the signal;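 on outcome: cell surface E-selectin protein quantified by ELISA 24 h after dosing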
In short: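 Human vascular endothelium from umbilical vein is exposed to test chemicals for 24 h. E-selectin levels are read by ELISA and compared with DMSO controls.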

[9] = read-out: Interleukin-1 alpha (IL1a), IL1A (gene 3552); assay: BSK_BE3C_IL1a: BioMAP Diversity Plus: BE3C Assay for Interleukin-1 alpha (IL1a) Biomarker Activity (AID 2283016); conditions: primary human bronchial epithelial cells; actives raise or lower the signal
In short: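 Human primary bronchial epithelial cells (BE3C system) were dosed with compound and IL-1a measured by ELISA 24 h later. Activity was fitted bidirectionally against DMSO baseline; cytotoxicity was tracked in parallel cultures by SRB total-protein staining.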

[10] = read-out: Monocyte Chemoattractant Protein-1 (MCP1), CCL2 (gene 6347); assay: BSK_3C_MCP1: BioMAP Diversity Plus: 3C Assay for Monocyte Chemoattractant Protein-1 (MCP1) Biomarker Activity (AID 2283017); conditions: primary human endothelial cells (HUVEC); actives raise or lower the signal
In short: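 Endothelial cells from human umbilical vein are dosed with chemical, cultured 24 h, then assayed for MCP-1 by ELISA; both increases and decreases are modelled against DMSO controls.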

[11] = read-out: Monocyte Chemoattractant Protein-1 (MCP1), CCL2 (gene 6347); assay: BSK_4H_MCP1: BioMAP Diversity Plus: 4H Assay for Monocyte Chemoattractant Protein-1 (MCP1) Biomarker Activity (AID 2283018); conditions: primary human endothelial cells (HUVEC); actives raise or lower the signal
In short: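 Human umbilical vein endothelial cells (4H system) dosed with chemical; MCP-1 measured by ELISA 24 h after dosing. Bidirectional curve fitting against DMSO negative control as baseline; parallel SRB total-protein staining tracks overt cytotoxicity.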

[12] = read-out: Human Leukocyte Antigen - DR isotype (HLADR), HLA-DRA (gene 3122); assay: BSK_3C_HLADR: BioMAP Diversity Plus: 3C Assay for Human Leukocyte Antigen - DR isotype (HLADR) Biomarker Activity (AID 2283019); conditions: primary human endothelial cells (HUVEC); actives raise or lower the signal;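 on outcome: ELISA of cell-surface HLA-DR on HUVEC 24 h after dosing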
In short: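 Endothelial cells from human umbilical vein are treated with test chemical; after 24 h, HLA-DR levels are measured by ELISA. Data are fitted in both directions using DMSO as the baseline.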

[13] = read-out: Interleukin-8 (IL8), CXCL8 (gene 3576); assay: BSK_3C_IL8: BioMAP Diversity Plus: 3C Assay for Interleukin-8 (IL8) Biomarker Activity (AID 2283020); conditions: primary human endothelial cells (HUVEC); actives raise or lower the signal
In short: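 Primary human umbilical vein endothelial cells (3C system) were exposed to test chemical for 24 h, then IL-8 was quantified by ELISA. Responses were fitted bidirectionally against DMSO vehicle as baseline.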

[14] = read-out: Monokine induced gamma interferon (MIG), CXCL9 (gene 4283); assay: BSK_3C_MIG: BioMAP Diversity Plus: 3C Assay for Monokine induced gamma interferon (MIG) Biomarker Activity (AID 2283021); conditions: primary human endothelial cells (HUVEC); actives raise or lower the signal;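 on AC50: MIG protein level measured by immunoassay in the treated endothelial cultures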
In short: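 Primary human umbilical vein endothelial cells in the 3C system were exposed to chemical for 24 h, after which MIG was quantified by ELISA. Activity was fitted bidirectionally against DMSO as negative control and baseline.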

[15] = biological target: human Vitamin D Receptor (VDR), VDR (gene 7421) (UniProt P11473); assay: ATG_VDR_TRANS: Attagene TRANS-FACTORIAL HepG2 Assay for human Vitamin D Receptor (VDR) (AID 2283022; active means hit-call score of the fitted dose curve at least 0.9, where 1 is the maximum)
In short: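 Fluorescence of labelled reporter cDNA fragments, resolved by capillary electrophoresis, gives mRNA induction after 24 h treatment of HepG2 cells carrying transfected Gal4-fusion reporter units. Activity is fitted in the positive direction with DMSO as baseline.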

[16] = BSK_3C_Proliferation: Cell Proliferation Assessment in the BioMAP Diversity Plus: 3C Assay (AID 2283006); conditions: primary human endothelial cells (HUVEC);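 further: potency may reflect either rise or fall in cell number versus DMSO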
In short: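 Human umbilical vein endothelial cells were grown sub-confluent and exposed to chemical for 48 h, then fixed with 10% TCA and stained with 0.1% sulforhodamine B; absorbance at 560 nm gave relative cell number, fitted bidirectionally against DMSO baseline.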

[17] = BSK_3C_SRB: Viability Assessment in the BioMAP Diversity Plus: 3C Assay (AID 2283023); conditions: primary human endothelial cells (HUVEC);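 further: fitted both ways against DMSO so a hit may be signal rise or drop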
In short: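 Cells were dosed with chemical, cultured 24 h, fixed with 10% TCA, stained with 0.1% SRB and read at 560 nm. Human umbilical vein endothelium was used; DMSO served as negative control and baseline.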

[18] = biological target: Retinoic acid receptor RXR-alpha (Homo sapiens) (UniProt P19793); assay: ATG_RXRa_TRANS: Attagene TRANS-FACTORIAL HepG2 Assay for human Retinoid X Receptor alpha (RXRa) (AID 2283012; active means hit-call score of the fitted dose curve at least 0.9, where 1 is the maximum)
In short: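 HepG2 cells transiently transfected with multiplexed GAL4-UAS reporter units and chimeric NR-GAL4 fusions, dosed 24 h. Reporter mRNA measured by RT-PCR, FAM labelling, HpaI digestion and capillary electrophoresis; gain-of-signal fitted relative to DMSO baseline.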

[19] = biological target: human Thyroid Receptor alpha (THRa1), THRA (gene 7067) (UniProt P10827); assay: ATG_THRa1_TRANS: Attagene TRANS-FACTORIAL HepG2 Assay for human Thyroid Receptor alpha (THRa1) (AID 2283014; active means hit-call score of the fitted dose curve at least 0.9, where 1 is the maximum)
In short: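 First, HepG2 cells receive multiple GAL4-UAS reporter units and the chimeric receptor. They are then dosed for 24 h, after which RNA is reverse-transcribed, amplified, labelled, HpaI-cut and sized by capillary electrophoresis; gain relative to DMSO is scored.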

Chain of human Thyroid Receptor alpha (THRa1), THRA (gene 7067) (P10827 whole entry, looked up, the tested form may be a part): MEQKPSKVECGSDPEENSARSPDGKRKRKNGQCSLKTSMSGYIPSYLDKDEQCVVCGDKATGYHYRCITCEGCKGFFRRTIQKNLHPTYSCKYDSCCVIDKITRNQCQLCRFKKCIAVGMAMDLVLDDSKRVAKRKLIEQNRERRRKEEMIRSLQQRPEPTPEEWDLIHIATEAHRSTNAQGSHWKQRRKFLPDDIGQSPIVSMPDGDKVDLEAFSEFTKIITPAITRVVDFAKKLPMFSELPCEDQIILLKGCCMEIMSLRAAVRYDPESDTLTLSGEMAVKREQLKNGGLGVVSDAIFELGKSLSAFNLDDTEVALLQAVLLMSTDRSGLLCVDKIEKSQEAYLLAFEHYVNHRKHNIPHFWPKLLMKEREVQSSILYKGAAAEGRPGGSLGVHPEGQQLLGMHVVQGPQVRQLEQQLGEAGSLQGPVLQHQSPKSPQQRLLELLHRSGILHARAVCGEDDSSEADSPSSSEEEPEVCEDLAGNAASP
Chain of Nuclear receptor subfamily 1 group I member 2 (Homo sapiens) (O75469 whole entry, looked up, the tested form may be a part): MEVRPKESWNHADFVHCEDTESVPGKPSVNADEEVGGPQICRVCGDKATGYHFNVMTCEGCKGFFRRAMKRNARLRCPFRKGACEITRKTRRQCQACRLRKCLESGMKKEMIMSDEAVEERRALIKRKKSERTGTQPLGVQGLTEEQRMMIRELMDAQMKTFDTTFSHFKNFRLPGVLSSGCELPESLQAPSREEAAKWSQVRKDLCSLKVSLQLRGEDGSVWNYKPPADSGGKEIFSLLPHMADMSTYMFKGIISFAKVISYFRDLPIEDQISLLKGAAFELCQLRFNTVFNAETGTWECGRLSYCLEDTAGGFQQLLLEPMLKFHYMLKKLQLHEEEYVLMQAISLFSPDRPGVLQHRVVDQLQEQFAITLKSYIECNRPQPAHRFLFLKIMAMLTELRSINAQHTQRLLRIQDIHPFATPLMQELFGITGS
Chain of human RAR-related Orphan Receptor beta (RORb), RORB (gene 6096) (Q92753 whole entry, looked up, the tested form may be a part): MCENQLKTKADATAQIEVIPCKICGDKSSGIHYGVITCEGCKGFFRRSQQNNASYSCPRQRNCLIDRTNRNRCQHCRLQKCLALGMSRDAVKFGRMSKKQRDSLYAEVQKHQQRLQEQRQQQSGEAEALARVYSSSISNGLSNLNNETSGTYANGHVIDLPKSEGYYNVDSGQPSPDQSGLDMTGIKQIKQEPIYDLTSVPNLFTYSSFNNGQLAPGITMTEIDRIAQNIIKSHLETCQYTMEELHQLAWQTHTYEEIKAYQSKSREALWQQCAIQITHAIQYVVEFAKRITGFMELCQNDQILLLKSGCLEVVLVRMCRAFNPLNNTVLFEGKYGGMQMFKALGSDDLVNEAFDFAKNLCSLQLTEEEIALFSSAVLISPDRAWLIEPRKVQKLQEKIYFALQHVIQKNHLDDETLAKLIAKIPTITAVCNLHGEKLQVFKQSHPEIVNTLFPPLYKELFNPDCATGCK
Chain of Peroxisome proliferator-activated receptor gamma (Homo sapiens) (P37231 whole entry, looked up, the tested form may be a part): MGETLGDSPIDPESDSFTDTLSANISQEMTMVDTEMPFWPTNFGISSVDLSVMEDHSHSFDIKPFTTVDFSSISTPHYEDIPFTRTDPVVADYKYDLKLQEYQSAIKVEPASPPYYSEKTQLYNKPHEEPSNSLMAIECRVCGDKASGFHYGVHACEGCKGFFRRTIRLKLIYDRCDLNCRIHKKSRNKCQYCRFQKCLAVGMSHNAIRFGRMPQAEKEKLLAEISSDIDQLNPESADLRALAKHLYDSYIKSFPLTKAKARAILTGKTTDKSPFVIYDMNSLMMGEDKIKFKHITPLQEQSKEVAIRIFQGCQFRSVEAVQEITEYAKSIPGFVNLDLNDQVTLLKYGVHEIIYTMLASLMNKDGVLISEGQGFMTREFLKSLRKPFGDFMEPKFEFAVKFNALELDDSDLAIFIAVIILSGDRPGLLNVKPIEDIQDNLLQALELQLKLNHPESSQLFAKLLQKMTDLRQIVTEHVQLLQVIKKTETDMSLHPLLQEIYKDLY
Chain of E-selectin (Homo sapiens) (P16581 whole entry, looked up): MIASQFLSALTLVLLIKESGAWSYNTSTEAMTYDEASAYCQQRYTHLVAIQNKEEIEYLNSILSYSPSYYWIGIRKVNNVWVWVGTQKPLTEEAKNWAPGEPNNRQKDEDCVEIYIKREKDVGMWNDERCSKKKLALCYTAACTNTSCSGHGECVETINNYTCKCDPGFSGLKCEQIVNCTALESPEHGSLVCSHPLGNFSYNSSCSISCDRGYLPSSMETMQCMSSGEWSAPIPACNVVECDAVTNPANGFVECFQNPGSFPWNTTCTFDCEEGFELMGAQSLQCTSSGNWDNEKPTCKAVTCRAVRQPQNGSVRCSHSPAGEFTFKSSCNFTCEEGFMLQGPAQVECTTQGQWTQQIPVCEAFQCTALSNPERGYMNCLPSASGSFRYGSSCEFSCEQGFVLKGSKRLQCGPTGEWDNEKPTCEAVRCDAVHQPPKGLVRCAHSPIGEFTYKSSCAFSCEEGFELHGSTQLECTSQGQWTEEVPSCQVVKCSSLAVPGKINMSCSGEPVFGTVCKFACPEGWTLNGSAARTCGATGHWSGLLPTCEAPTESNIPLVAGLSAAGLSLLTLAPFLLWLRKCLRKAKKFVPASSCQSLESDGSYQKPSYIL
Chain of human Retinoid X Receptor beta (RXRb), RXRB (gene 6257) (P28702 whole entry, looked up, the tested form may be a part): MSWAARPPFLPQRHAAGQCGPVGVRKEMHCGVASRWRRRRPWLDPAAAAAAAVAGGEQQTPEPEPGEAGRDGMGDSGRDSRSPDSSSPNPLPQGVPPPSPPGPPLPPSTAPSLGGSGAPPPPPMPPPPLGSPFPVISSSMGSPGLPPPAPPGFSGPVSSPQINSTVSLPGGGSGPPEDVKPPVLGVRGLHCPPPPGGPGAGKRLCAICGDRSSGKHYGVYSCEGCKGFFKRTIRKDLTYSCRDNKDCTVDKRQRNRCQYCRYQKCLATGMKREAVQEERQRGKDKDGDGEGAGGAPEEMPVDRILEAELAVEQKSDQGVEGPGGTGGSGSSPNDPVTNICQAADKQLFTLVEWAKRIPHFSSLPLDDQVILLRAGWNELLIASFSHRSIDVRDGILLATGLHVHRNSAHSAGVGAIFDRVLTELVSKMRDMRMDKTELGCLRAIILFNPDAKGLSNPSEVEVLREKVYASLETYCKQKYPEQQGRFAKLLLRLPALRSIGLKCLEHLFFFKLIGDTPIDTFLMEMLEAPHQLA
Chain of human Vitamin D Receptor (VDR), VDR (gene 7421) (P11473 whole entry, looked up, the tested form may be a part): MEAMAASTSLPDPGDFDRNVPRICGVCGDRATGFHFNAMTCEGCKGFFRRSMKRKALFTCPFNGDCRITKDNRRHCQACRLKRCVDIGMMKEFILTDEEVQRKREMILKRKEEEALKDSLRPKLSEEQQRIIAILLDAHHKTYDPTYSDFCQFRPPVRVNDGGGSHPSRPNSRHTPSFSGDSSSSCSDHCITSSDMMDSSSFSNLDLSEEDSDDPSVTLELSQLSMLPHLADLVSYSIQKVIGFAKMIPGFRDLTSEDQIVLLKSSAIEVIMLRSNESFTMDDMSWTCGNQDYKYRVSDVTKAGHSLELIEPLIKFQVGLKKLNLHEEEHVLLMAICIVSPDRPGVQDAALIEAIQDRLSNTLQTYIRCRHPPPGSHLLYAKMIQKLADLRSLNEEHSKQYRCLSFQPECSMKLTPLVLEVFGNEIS
Chain of human Peroxisome Proliferator-activated Receptor delta (PPARd), PPARD (gene 5467) (Q03181 whole entry, looked up, the tested form may be a part): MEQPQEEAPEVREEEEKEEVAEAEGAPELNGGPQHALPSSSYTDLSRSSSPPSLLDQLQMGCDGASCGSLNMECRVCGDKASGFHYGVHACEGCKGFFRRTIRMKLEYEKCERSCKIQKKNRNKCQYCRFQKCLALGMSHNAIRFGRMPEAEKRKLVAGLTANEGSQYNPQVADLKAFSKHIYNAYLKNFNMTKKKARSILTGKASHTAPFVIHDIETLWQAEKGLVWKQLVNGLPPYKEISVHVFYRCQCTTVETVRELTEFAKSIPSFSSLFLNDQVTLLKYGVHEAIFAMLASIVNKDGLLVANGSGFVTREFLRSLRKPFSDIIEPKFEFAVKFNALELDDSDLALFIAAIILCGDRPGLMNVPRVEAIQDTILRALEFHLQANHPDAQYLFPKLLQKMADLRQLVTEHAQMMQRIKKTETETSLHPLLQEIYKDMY
Chain of human RAR-related Orphan Receptor gamma (RORg), RORC (gene 6097) (P51449 whole entry, looked up, the tested form may be a part): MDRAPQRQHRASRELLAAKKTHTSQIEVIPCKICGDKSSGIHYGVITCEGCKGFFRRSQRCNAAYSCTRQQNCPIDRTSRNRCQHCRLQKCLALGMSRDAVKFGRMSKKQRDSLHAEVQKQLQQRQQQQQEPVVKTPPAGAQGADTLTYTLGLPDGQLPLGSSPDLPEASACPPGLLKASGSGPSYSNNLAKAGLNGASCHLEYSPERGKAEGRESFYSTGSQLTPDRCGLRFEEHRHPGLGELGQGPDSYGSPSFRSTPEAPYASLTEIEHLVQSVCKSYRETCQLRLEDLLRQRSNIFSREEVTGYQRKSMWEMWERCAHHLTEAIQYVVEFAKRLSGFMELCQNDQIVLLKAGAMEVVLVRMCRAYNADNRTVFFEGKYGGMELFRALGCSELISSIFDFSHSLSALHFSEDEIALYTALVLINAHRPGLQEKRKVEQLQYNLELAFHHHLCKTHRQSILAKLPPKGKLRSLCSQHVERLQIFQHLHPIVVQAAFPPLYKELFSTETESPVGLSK
Chain of Retinoic acid receptor RXR-alpha (Homo sapiens) (P19793 whole entry, looked up, the tested form may be a part): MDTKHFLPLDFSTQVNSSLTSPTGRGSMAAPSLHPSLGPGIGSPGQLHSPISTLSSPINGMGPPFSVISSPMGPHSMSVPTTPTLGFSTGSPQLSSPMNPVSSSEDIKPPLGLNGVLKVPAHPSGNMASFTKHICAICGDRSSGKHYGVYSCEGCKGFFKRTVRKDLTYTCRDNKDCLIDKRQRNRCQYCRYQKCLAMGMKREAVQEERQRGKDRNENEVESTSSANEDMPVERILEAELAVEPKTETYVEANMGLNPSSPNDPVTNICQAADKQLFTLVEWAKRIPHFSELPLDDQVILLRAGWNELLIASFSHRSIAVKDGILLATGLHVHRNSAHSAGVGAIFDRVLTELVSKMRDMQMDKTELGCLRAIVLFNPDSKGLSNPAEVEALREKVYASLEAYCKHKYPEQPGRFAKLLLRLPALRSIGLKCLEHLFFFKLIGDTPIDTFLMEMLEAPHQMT

OC12N=C(c3ccccc3)SC1Cc1cc(Cl)ccc12 (stereo not drawn)
outcome [1]: inactive
outcome [2]: inactive
AC50 [3]: 30 nM (active)
AC50 [4]: 2.41 µM (active)
outcome [5]: inactive
outcome [6]: inactive
outcome [7]: inactive
outcome [8]: inactive
outcome [9]: inactive
outcome [10]: inactive
outcome [11]: inactive
AC50 [12]: 33.8 µM (active)
outcome [13]: inactive
outcome [14]: inactive
outcome [15]: inactive

O=c1ccc2ccccc2o1
outcome [2]: inactive
outcome [8]: inactive
outcome [9]: inactive
outcome [10]: inactive
outcome [12]: inactive
outcome [13]: inactive
outcome [14]: inactive

Clc1ccccc1C(c1ccccc1)(c1ccccc1)n1ccnc1
AC50 [2]: 31.5 µM (active)
AC50 [16]: 13.7 µM (active)
AC50 [4]: 0.24 µM (active)
AC50 [8]: 30.8 µM (active)
AC50 [9]: 7.88 µM (active)
AC50 [10]: 15.9 µM (active)
AC50 [11]: 16.9 µM (active)
AC50 [12]: 15.7 µM (active)
AC50 [13]: 27.2 µM (active)
AC50 [14]: 34.5 µM (active)
outcome [15]: inactive

CCN(CC)C(=O)c1cc(S(=O)(=O)Cc2ccccc2)c(N2CCC(c3ccccc3)CC2)cc1N(CC)CCN(C)C
AC50 [2]: 28.7 µM (active)
AC50 [16]: 6.12 µM (active)
AC50 [4]: 0.091 µM (active)
AC50 [8]: 27.2 µM (active)
AC50 [9]: 9.53 µM (active)
AC50 [10]: 10.4 µM (active)
AC50 [11]: 18.7 µM (active)
AC50 [12]: 6.27 µM (active)
AC50 [13]: 13.8 µM (active)
AC50 [14]: 29.9 µM (active)

Cc1cn([C@H]2C[C@H](N=[N+]=[N-])[C@@H](CO)O2)c(=O)[nH]c1=O
outcome [1]: inactive
outcome [2]: inactive
outcome [3]: inactive
outcome [4]: inactive
outcome [7]: inactive
outcome [8]: inactive
outcome [9]: inactive
outcome [10]: inactive
outcome [12]: inactive
outcome [13]: inactive
outcome [14]: inactive
outcome [15]: inactive

CCO[Si](CCCNC(N)=O)(OCC)OCC
outcome [2]: inactive
outcome [6]: inactive
outcome [7]: inactive
outcome [8]: inactive
outcome [9]: inactive
outcome [10]: inactive
outcome [12]: inactive
outcome [13]: inactive
outcome [14]: inactive
outcome [15]: inactive
outcome [17]: inactive

C[C@]12CC[C@@H]3c4ccc(O)cc4CC[C@H]3[C@@H]1CCC2=O
outcome [2]: inactive
AC50 [16]: 20.7 µM (active)
outcome [5]: inactive
outcome [8]: inactive
outcome [9]: inactive
outcome [10]: inactive
AC50 [12]: 31.7 µM (active)
outcome [13]: inactive
outcome [14]: inactive

CCCCOC(=O)CC(CC(=O)OCCCC)(OC(C)=O)C(=O)OCCCC
outcome [1]: inactive
outcome [2]: inactive
AC50 [3]: 16.2 µM (active) and 8.69 µM (active)
AC50 [4]: 3.1 µM (active)
outcome [4]: inactive
outcome [18]: inactive
outcome [19]: inactive
outcome [8]: inactive
outcome [9]: inactive
outcome [10]: inactive
outcome [12]: inactive
outcome [13]: inactive
outcome [14]: inactive
outcome [15]: inactive
outcome [17]: inactive

Cc1ccc2oc(CN(Cc3ccccc3)C(=O)Nc3c(F)cc(F)cc3F)c(-c3ccc(Cl)cc3)c2c1
outcome [2]: inactive
AC50 [16]: 7.43 µM (active)
outcome [3]: inactive
AC50 [4]: 1.24 µM (active)
outcome [7]: inactive
outcome [19]: inactive
outcome [8]: inactive
outcome [9]: inactive
outcome [10]: inactive
outcome [11]: inactive
outcome [13]: inactive
outcome [14]: inactive
outcome [15]: inactive

From PubChem BioAssay (EPA / NIEHS)
